# Screening results: PubChem BioAssay, several laboratories
# PostGolgi ctrl: growth inhibition of yeast control strain, primary screen, counter-screen for post-Golgi transport modulator project | efflux-deficient yeast background strain, growth absorbance A615, 16 h | inhibition, % at 10 µM | actives 5% (n = 98,000)
# PLAP act: PLAP enzyme activators, biochemical, luminescence, HTS | Alkaline phosphatase, placental type (Homo sapiens), P05187 | activation fold at 20 µM | purified PLAP enzyme, luminescent substrate read-out; hits give high values | actives 1.2% (n = 96,000); in the data active = activation fold above about 2
# Target sequence (P05187 whole entry, looked up): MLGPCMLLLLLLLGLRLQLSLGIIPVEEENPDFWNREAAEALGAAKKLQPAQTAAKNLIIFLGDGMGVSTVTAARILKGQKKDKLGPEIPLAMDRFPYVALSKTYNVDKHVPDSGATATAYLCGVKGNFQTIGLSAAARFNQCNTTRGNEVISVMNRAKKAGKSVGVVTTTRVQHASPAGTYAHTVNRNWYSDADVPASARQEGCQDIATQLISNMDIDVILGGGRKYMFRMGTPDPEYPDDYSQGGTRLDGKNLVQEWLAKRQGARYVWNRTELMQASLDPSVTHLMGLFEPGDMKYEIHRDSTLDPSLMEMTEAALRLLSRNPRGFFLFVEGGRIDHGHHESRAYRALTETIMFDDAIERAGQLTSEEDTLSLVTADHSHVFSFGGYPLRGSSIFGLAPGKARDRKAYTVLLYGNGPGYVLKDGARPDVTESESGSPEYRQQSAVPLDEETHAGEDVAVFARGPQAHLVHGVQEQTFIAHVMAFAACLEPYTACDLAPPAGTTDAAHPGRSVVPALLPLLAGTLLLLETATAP
# Cav3 T inh: Cav3.2 calcium influx blockers – cell-based, Fluo-4 calcium fluorescence, FDSS, MLSMR library, primary screen; Cav3.2-expressing cells; hits give low values; actives 4% (n = 100,000); Voltage-dependent T-type calcium channel subunit alpha-1H (Homo sapiens), O95180; AID 449739, 2010; B-score at 10 µM;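 active = single-dose well whose peak fluorescence ratio is a statistical outlier from its plate by either plate-standardised score or position-corrected B-score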
# D1 mod: D1 CRE-luciferase signal change, two-sided – cell-based, HEK293 D1, dopamine EC30, D1 allosteric modulator project, primary screen; D(1A) dopamine receptor (Homo sapiens), P21728; dopamine EC30 potentiation; actives deviate in either direction; B-score at 10 µM; actives 5.9% (n = 58,000);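 active = luminescence count or its row- and column-corrected plate score outside the 99.7% band of the plate's sample wells, on either side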
# DAT uptake mod: changed hDAT dopamine uptake under cocaine IC80, either direction, primary screen, cocaine antagonist project, cell-based, LLC-PK1 hDAT, [14C]-dopamine uptake, MLSMR; Sodium-dependent dopamine transporter (Homo sapiens), Q01959; LLC-PK1 hDAT cells, [14C]-dopamine uptake with cocaine IC80; actives deviate in either direction; B-score at 10 µM; actives 1.3% (n = 110,000);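 active = Z score or B-score, a plate-position-corrected score, falls beyond the plate's 99.7% confidence bounds, in either direction; inactive = both scores lie inside the 99.7% bounds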;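 also: scored against the spread of the other compound wells on the same plate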
# PostGolgi yeast: phenotypic screen on post-Golgi transport, primary screen; actives 0.9% (n = 98,000); AID 739, 2007; inhibition, % at 10 µM; post-Golgi transport phenotypic cell assay;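 also: yeast cells grown in 1536-well plates; yeast grown about 18 h at 30C before absorbance read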
# Numbers without * were called inactive; / = no result shown. Shown are actives, neighbours in structure and some others; about 12% of the full set was active somewhere. Rule as the data show it, unless noted: active = inhibition above about 30%; inactive = the rest.
SMILES,PostGolgi ctrl,PLAP act,Cav3 T inh,D1 mod,DAT uptake mod,PostGolgi yeast
COC(C)(C)[C@]12CC(O)(c3ccccc3)ON1[C@H]1CCCCC1N2O (stereo partly drawn),32*,1,-0.77,3.1,-0.6,1
CCn1c(CNc2ccc(Cl)cc2)nnc1SCc1ccccc1,93*,1,-8.5*,/,1.8*,99*
COc1cc(NC(=O)NCc2ccncc2)cc(OC)c1OC,4,1,0.15,0.0092,-0.44,2
O=C(CSCc1cccc(Br)c1)N1CCOCC1,11,0.8,0.66,0.24,0.41,2
CCCC[C@@H]1CN=C(N)N1CC(C)(C)C,/,/,2.1,/,-0.95,/
Cn1c(=O)c2sccc2n2c(CCCC(=O)NCc3ccc4c(c3)OCO4)nnc12,3,1.1,-0.18,-0.24,0.35,2
Fc1ccc(C(c2nnnn2CCc2ccccc2)N2CCCc3ccccc32)cc1 (stereo not drawn),18,0.9,-7.9*,/,-1.3,6
O=C(NC1CCCC1)c1ccc(CNc2c(N3CCOCC3)c(=O)c2=O)cc1,-5,1.1,-0.92,/,-0.14,5
CCCn1c(=O)c2ccccc2n2c(SCC(=O)c3ccc(F)cc3)nnc12,/,1.2,/,-0.03,/,/
C=CCn1c(=N)n(CC(=O)O)c2ccccc21,16,1,-1.3,-0.72,1.4,5
COc1cc(NC(=O)CSc2nc3ccccc3cc2Cc2ccccc2)cc(OC)c1,-1,1,-3,/,1,7
COC(=O)[C@H](CCSC)NC(=O)Nc1ccc(C)cc1C,5,2.7*,0.021,0.89,-0.03,4
COc1ccc(C2=NOC3(CC(=O)N(c4ccc5ccccc5c4)C3=O)C2)c(OC)c1 (stereo not drawn),15,0.9,-2.2,/,0.35,0
c1ccc2c(c1)CCN2CCN1CCc2ccccc21,2,1,-0.17,-3.2*,-1.2,-3
O=C(COc1ccc(Cl)cc1)N(Cc1ccccc1)c1ccccn1,33*,0.8,-4.1,/,0.99,-4
CCCCNC(=O)c1onc(CSc2cc(C)cc(C)c2)c1C(=O)NCCCC,/,/,-1.6,/,0.25,/
CCOc1ccc(N2C(=O)CC(NCCc3ccc(S(N)(=O)=O)cc3)C2=O)cc1 (stereo not drawn),0,1,-1.7,0.33,0.12,-1
CCC1Sc2ccccc2N(CC(=O)NCc2ccc3c(c2)OCO3)C1=O (stereo not drawn),9,0.8,-0.044,-2.6*,0.36,-2
Cc1ccc(N2CCCn3c2nc2c3c(=O)n(CC(=O)OCc3ccccc3)c(=O)n2C)cc1C,/,1.6,/,-1.4,/,/
Cc1cc(C)c(C)c(OCC(=O)N2CCCCCC2)c1,11,0.9,-0.42,/,0.86,1
CCN(C(=O)Cn1c(=O)n(Cc2ccccc2)c(=O)c2ccccc21)c1cccc(C)c1,14,1.6,-6.4*,/,1.7,-7
Cc1cccc(Nc2nc(N3CCCC3)nc(N3CCCC3)n2)c1,38*,0.9,-0.39,/,-0.81,2
Cc1ccc(N2C(=O)c3ccc(C(=O)N4CCN(c5ccccc5F)CC4)cc3C2=O)cc1,11,1.2,-0.79,-0.049,-0.042,-2
Cn1c(SCCCC(=O)c2ccc(Br)cc2)nnc1-c1ccncc1,-1,1.7,/,/,/,-5
O=C(CCn1c(=O)oc2ccccc21)N1CCN(c2ccccc2Cl)CC1,16,/,-4*,1.4,3.4*,-4
SMILES,PostGolgi ctrl,PLAP act,Cav3 T inh,D1 mod,DAT uptake mod,PostGolgi yeast
O=C(c1ccc(F)cc1)N1CCN(c2cc(N3CCCCC3)c(F)cc2[N+](=O)[O-])CC1,25,1,-2,/,0.017,1
COCCCNC(=O)c1cn(Cc2c(F)cccc2Cl)nn1,19,1,0.48,-3.9*,-1.5,-8
O=C(Nc1ccccc1)c1nnn(Cc2ccccc2)c1NC(=O)C(F)(F)F,7,1.1,-8.4*,/,-0.42,3
Cc1cccc2cc(COC(=O)c3ccccn3)c(=O)[nH]c12,7,0.9,0.5,-0.76,-0.61,-7
CC1(O)C(=O)C=C2C=C(c3ccc(C#N)cc3)OC=C2C1=O (stereo not drawn),/,/,-0.41,/,-0.32,/
C#Cc1ccc([C@H]2C=C(C(=O)Nc3ccccc3)O[C@@H](OCc3ccc(CO)cc3)C2)cc1,/,/,-1.6,/,0.11,/
COc1ccccc1S(=O)(=O)Cc1ccc(C(=O)NCCN2CCCCCC2)o1,12,1.2,0.8,-0.63,-0.77,3
Oc1c(Cl)cc(Cl)cc1C=Nc1ccc2c(c1)OCCO2,9,0.8,-9*,/,0.15,0
CC(=O)NC(CC(=O)Nc1ccc(S(=O)(=O)N2CCCCC2)cc1)c1ccccc1 (stereo not drawn),1,1.9,-0.28,/,1.4,16
O=C(c1ccc(Cl)c(S(=O)(=O)N2CCCCCC2)c1)N1CCN(c2ccccn2)CC1,17,1.7,-2.1,/,2.7*,4
Cc1onc(-c2ccccc2)c1C(=O)Nc1nc(-c2ccccc2)cs1,34*,1.6,-3.4,/,-0.42,-5
COc1cccc(C(c2sc3ncnn3c2O)N2CCN(C(=O)c3ccco3)CC2)c1 (stereo not drawn),3,/,0.86,-0.22,-1.1,-5
COc1cc(/C=C/C(=O)Nc2cc(C(F)(F)F)ccc2Cl)cc(OC)c1OC,13,0.9,-5.2*,/,1.8,-12
N/C(COc1ccccc1)=N\NC(=O)c1cccnc1Oc1ccccc1,16,/,0.13,/,1.3,-2
CC(C)C(=O)Nc1ccc([N+](=O)[O-])c(C(F)(F)F)c1,/,/,0.00062,/,-0.19,/
Cc1ccccc1-n1nc(C)c2cc(C(=O)N3CCN(S(=O)(=O)c4ccc(F)cc4)CC3)sc21,19,1.5,0.29,-0.038,0.01,37*
O=C(NC(=S)Nc1cccc(Cl)c1N1CCCCC1)c1ccco1,37*,1.2,-0.3,/,-0.0057,22
O=c1c2ccccc2c(-c2ccccc2)nn1-c1cc(Cl)ccc1[N+](=O)[O-],28,1,-6.9*,/,0.72,-5
CCC(Oc1ccc2c(c1)C(=O)CC(C)(C)O2)C(=O)NCCN1CCCCCC1 (stereo not drawn),5,1.5,/,-0.91,/,-3
CCOc1ccc(Nc2ncnc3c2cnn3-c2ccccc2)cc1,7,1,/,1.3,-0.2,-6
Cc1cc(Cl)c(S(=O)(=O)N2CCCCCC2)cc1OCC(=O)NC1CCCCC1,18,2*,-4.2*,/,0.18,4
COc1ccc2cc(CCNC(=O)c3ccc(Br)o3)c(=O)[nH]c2c1,99*,0.9,/,-0.014,0.29,13
Cc1cc(NC(=O)CCC(=O)N(c2ccc(F)cc2)C2(C(=O)NC3CCCCC3)CCCC2)no1,39*,1.6,-3.7*,-0.11,0.51,6
